Assay results taken from ChEMBL document CHEMBL5606460, “ASAP - DENV-2 NS2B-NS3 protease fluorescence single point” (2024).
Hit rate of the full screen: of about 2,000 compounds, about 110 (5.5%) showed an effect of 50% or more. Only a selection was taken, and strong results are over-represented in it overall.

Biological target: Genome polyprotein (dengue virus type 2) (UniProt P29990)
[1] = Thailand/16681/1984, Concentration 25.0 uM, Number of replicates 1.0

`CCCCCC(=O)N[C@@H](Cc1ccccc1)C(=O)NCc1cccc(CN)c1` was tested, and the inhibition (Thailand/16681/1984, Concentration 49.5 uM, Number of replicates 2.0, Standard deviation 0.5911657110409295 %) was -0.287%, the inhibition (Thailand/16681/1984, Concentration 99.01 uM, Number of replicates 2.0, Standard deviation 0.7592516208074989 %) was -0.251% and the inhibition (Thailand/16681/1984, Concentration 198.0 uM, Number of replicates 2.0, Standard deviation 1.593950905190228 %) was -0.639%.

`c1cnc(C2CCN(Cc3c[nH]c4ccccc34)CC2)nc1` gave an inhibition (Thailand/16681/1984, Concentration 49.5 uM, Number of replicates 2.0, Standard deviation 0.0814293971969877 %) of -4.94%, an inhibition (Thailand/16681/1984, Concentration 99.01 uM, Number of replicates 2.0, Standard deviation 1.1974150626674833 %) of -3.24% and an inhibition (Thailand/16681/1984, Concentration 198.0 uM, Number of replicates 2.0, Standard deviation 1.6263665310687148 %) of -1.42%.

For `COC(=O)c1csc(Cn2ncc(C3CCNCC3)c2C)n1`, the inhibition (Thailand/16681/1984, Concentration 49.5 uM, Number of replicates 2.0, Standard deviation 0.7717951129802201 %) was -5.62%, the inhibition (Thailand/16681/1984, Concentration 99.01 uM, Number of replicates 2.0, Standard deviation 0.8815947340216488 %) was -4.23% and the inhibition (Thailand/16681/1984, Concentration 198.0 uM, Number of replicates 2.0, Standard deviation 1.4332580373412276 %) was -2.98%.

Molecule `O=C(Cc1cnc[nH]1)NC1CCN(C(=O)c2cccc3[nH]ncc23)CC1` has an inhibition (Thailand/16681/1984, Concentration 49.5 uM, Number of replicates 2.0, Standard deviation 0.5712330544607026 %) of -0.001%, an inhibition (Thailand/16681/1984, Concentration 99.01 uM, Number of replicates 2.0, Standard deviation 0.88648652906749 %) of 0.297% and an inhibition (Thailand/16681/1984, Concentration 198.0 uM, Number of replicates 2.0, Standard deviation 1.4162803173835237 %) of -0.087%.

With `O=Cc1ccc(N2CCC(C(=O)Nc3n[nH]c4ccc(Br)cc34)CC2)cc1` the inhibition [1] was 10.1%.

`CCN(CC)S(=O)(=O)c1ccc(NC(=O)C2CCN(c3ccc(C=O)cc3)CC2)cc1` showed an inhibition [1] of 12.2%.

With `O=C(Nc1cc2c(cc1C1CC1)CNC2)c1cc(F)cc2[nH]ncc12` the inhibition (Thailand/16681/1984, Concentration 99.5 uM, Number of replicates 2.0, Standard deviation 0.34945873996674337 %) was 63.1% and the inhibition (Thailand/16681/1984, Concentration 295.6 uM, Number of replicates 2.0, Standard deviation 0.6526301250248825 %) was 85.2%.

In the case of `COc1cc(Cc2c(-c3ccc(F)cc3)noc2C)nc(N2CCNCC2)n1`, the inhibition (Thailand/16681/1984, Concentration 49.5 uM, Number of replicates 2.0, Standard deviation 0.4285559202279565 %) is reported as -0.048%, the inhibition (Thailand/16681/1984, Concentration 99.01 uM, Number of replicates 2.0, Standard deviation 0.4007548684992308 %) is reported as 1.07% and the inhibition (Thailand/16681/1984, Concentration 198.0 uM, Number of replicates 2.0, Standard deviation 0.4757654271085549 %) is reported as 6.24%.

For `O=Cc1ccc(N2CCC(C(=O)NCc3c(F)ccc(F)c3F)CC2)cc1`, the inhibition [1] was 12.3%.

For `O=Cc1ccc(N2CCC(C(=O)NCCc3ccc(Cl)c(Cl)c3)CC2)cc1`, the inhibition [1] was 11.5%.

Molecule `CCN(CC)C1CCN(C(=O)C2CCN(c3ccc(C=O)cc3)CC2)CC1` has an inhibition [1] of 12.6%.

Molecule `C[C@@H](NC(=O)c1cc(Cl)ccc1NS(=O)(=O)c1ccc(Oc2ccccc2Cl)cc1)[C@H]1CCCO1` has an inhibition (Thailand/16681/1984, Concentration 49.5 uM, Number of replicates 2.0, Standard deviation 0.29635236214386457 %) of 82.5%, an inhibition (Thailand/16681/1984, Concentration 99.01 uM, Number of replicates 2.0, Standard deviation 0.052507555399236044 %) of 84.4% and an inhibition (Thailand/16681/1984, Concentration 198.0 uM, Number of replicates 2.0, Standard deviation 0.13838732262418607 %) of 80.7%.

With `C[C@@H](NC(=O)c1cc(Cl)ccc1NS(=O)(=O)c1ccc(Oc2ccccc2Cl)cc1)C1COC1` the inhibition (Thailand/16681/1984, Concentration 49.5 uM, Number of replicates 2.0, Standard deviation 0.4885797549298071 %) was 59.2%, the inhibition (Thailand/16681/1984, Concentration 99.01 uM, Number of replicates 2.0, Standard deviation 0.152624190876378 %) was 68.4% and the inhibition (Thailand/16681/1984, Concentration 198.0 uM, Number of replicates 2.0, Standard deviation 0.02447349481851786 %) was 59.2%.

For `Cc1cnccc1NC(=O)c1cc(C2CCCC2)n(C)c1C`, the inhibition (Thailand/16681/1984, Concentration 49.5 uM, Number of replicates 2.0, Standard deviation 1.895573393565592 %) was -3.53%, the inhibition (Thailand/16681/1984, Concentration 99.01 uM, Number of replicates 2.0, Standard deviation 0.7217418528634704 %) was -1.88% and the inhibition (Thailand/16681/1984, Concentration 198.0 uM, Number of replicates 2.0, Standard deviation 1.3851925911876457 %) was 0.718%.

Work on `CC(C)CNC(=O)c1cc(Cl)ccc1NS(=O)(=O)c1ccc(Oc2ccccc2Cl)cc1` yielded an inhibition (Thailand/16681/1984, Concentration 49.5 uM, Number of replicates 2.0, Standard deviation 0.23411798845789034 %) of 89.6%, an inhibition (Thailand/16681/1984, Concentration 99.01 uM, Number of replicates 2.0, Standard deviation 0.14645254355523077 %) of 88.7% and an inhibition (Thailand/16681/1984, Concentration 198.0 uM, Number of replicates 2.0, Standard deviation 0.2542297902177128 %) of 84.4%.

For `C[C@@H](CS(C)(=O)=O)NC(=O)c1cc(Cl)ccc1NS(=O)(=O)c1ccc(Oc2ccccc2Cl)cc1`, the inhibition (Thailand/16681/1984, Concentration 49.5 uM, Number of replicates 2.0, Standard deviation 0.5989303195749703 %) was 51.1%, the inhibition (Thailand/16681/1984, Concentration 99.01 uM, Number of replicates 2.0, Standard deviation 0.4213875631597994 %) was 57% and the inhibition (Thailand/16681/1984, Concentration 198.0 uM, Number of replicates 2.0, Standard deviation 0.24651523106627876 %) was 43%.

For `CCCCCNC(=O)c1cc(Cl)ccc1NS(=O)(=O)c1ccc(Oc2ccccc2Cl)cc1`, the inhibition (Thailand/16681/1984, Concentration 49.5 uM, Number of replicates 2.0, Standard deviation 0.23227296801747743 %) was 78.7%, the inhibition (Thailand/16681/1984, Concentration 99.01 uM, Number of replicates 2.0, Standard deviation 0.006678758202430312 %) was 76.9% and the inhibition (Thailand/16681/1984, Concentration 198.0 uM, Number of replicates 2.0, Standard deviation 0.04271599955318515 %) was 65.6%.

Molecule `COC[C@@H](C)CNC(=O)c1cc(Cl)ccc1NS(=O)(=O)c1ccc(Oc2ccccc2Cl)cc1` has an inhibition (Thailand/16681/1984, Concentration 49.5 uM, Number of replicates 2.0, Standard deviation 0.2816677257730929 %) of 82.2%, an inhibition (Thailand/16681/1984, Concentration 99.01 uM, Number of replicates 2.0, Standard deviation 0.03025941418209339 %) of 83.8% and an inhibition (Thailand/16681/1984, Concentration 198.0 uM, Number of replicates 2.0, Standard deviation 0.3452939569842909 %) of 76.9%.

`CC[C@H](C#N)NC(=O)c1cc(Cl)ccc1NS(=O)(=O)c1ccc(Oc2ccccc2Cl)cc1` showed an inhibition (Thailand/16681/1984, Concentration 49.5 uM, Number of replicates 2.0, Standard deviation 0.706613157296788 %) of 44.6%, an inhibition (Thailand/16681/1984, Concentration 99.01 uM, Number of replicates 2.0, Standard deviation 0.473003628419333 %) of 22.1% and an inhibition (Thailand/16681/1984, Concentration 198.0 uM, Number of replicates 2.0, Standard deviation 1.2548162043536224 %) of 2.91%.

`CNC(=O)[C@@H](C)CNS(=O)(=O)c1ccc(Oc2ccccc2Cl)cc1` gave an inhibition (Thailand/16681/1984, Concentration 49.5 uM, Number of replicates 2.0, Standard deviation 0.8337442367954725 %) of -0.747%, an inhibition (Thailand/16681/1984, Concentration 99.01 uM, Number of replicates 2.0, Standard deviation 0.25212885411314173 %) of 0.957% and an inhibition (Thailand/16681/1984, Concentration 198.0 uM, Number of replicates 2.0, Standard deviation 0.23111814436827896 %) of 2.51%.
